Experiments:
[1] = target: Dual specificity protein kinase CLK3 (Homo sapiens) (UniProt P49761); conditions: at 1 µM;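 further: each value is the mean inhibition of CLK3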
[2] = target: Dual specificity tyrosine-phosphorylation-regulated kinase 1A (Homo sapiens) (UniProt Q13627); conditions: at 0.1 µM
[3] = target: Dual specificity tyrosine-phosphorylation-regulated kinase 1A (Homo sapiens) (UniProt Q13627); conditions: at 1 µM
[4] = target: Dual specificity tyrosine-phosphorylation-regulated kinase 1B (Homo sapiens) (UniProt Q9Y463); conditions: at 0.1 µM
Chain of Dual specificity tyrosine-phosphorylation-regulated kinase 1B (Homo sapiens) (Q9Y463 whole entry, looked up): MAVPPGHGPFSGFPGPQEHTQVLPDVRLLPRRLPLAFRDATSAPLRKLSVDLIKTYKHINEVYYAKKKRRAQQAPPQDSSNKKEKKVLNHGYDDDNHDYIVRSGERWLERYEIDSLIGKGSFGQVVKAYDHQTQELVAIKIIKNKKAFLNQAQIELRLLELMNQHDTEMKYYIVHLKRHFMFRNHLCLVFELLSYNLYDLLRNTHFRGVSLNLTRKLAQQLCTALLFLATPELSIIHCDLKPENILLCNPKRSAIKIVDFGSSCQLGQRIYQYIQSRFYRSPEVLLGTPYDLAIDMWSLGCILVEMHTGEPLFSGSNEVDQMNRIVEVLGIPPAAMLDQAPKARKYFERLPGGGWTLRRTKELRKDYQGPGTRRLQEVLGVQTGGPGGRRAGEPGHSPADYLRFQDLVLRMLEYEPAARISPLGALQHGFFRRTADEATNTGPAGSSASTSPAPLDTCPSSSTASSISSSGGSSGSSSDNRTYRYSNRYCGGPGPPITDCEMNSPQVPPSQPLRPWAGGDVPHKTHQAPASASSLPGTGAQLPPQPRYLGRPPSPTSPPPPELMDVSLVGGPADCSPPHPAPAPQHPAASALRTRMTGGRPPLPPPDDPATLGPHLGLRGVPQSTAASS

[5] = target: Dual specificity tyrosine-phosphorylation-regulated kinase 1B (Homo sapiens) (UniProt Q9Y463); conditions: at 1 µM
[6] = target: T1, Dual specificity tyrosine-phosphorylation-regulated kinase 2 (Homo sapiens) (UniProt Q92630); conditions: at 0.1 µM
T1 sequence (whole entry): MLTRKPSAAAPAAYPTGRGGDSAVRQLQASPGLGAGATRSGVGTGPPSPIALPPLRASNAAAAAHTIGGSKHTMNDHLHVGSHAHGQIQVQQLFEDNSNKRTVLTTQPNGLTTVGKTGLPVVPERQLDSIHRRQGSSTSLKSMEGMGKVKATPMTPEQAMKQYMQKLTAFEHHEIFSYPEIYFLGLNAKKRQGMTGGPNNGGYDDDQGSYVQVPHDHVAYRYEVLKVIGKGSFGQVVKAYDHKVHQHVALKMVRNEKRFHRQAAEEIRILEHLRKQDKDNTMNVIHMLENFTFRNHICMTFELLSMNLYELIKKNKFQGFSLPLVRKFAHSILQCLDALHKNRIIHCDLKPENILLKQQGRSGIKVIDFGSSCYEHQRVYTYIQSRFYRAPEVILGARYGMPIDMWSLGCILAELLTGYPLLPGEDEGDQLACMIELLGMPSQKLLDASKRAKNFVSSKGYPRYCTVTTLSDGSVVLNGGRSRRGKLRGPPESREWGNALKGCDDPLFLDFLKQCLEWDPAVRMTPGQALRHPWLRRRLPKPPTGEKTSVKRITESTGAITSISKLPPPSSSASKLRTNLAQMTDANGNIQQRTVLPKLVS

[7] = target: T1, Dual specificity tyrosine-phosphorylation-regulated kinase 2 (Homo sapiens); conditions: at 1 µM
[8] = target: Glycogen synthase kinase-3 alpha (Homo sapiens) (UniProt P49840); conditions: at 0.1 µM
Chain of Glycogen synthase kinase-3 alpha (Homo sapiens) (P49840 2-483 limits assumed): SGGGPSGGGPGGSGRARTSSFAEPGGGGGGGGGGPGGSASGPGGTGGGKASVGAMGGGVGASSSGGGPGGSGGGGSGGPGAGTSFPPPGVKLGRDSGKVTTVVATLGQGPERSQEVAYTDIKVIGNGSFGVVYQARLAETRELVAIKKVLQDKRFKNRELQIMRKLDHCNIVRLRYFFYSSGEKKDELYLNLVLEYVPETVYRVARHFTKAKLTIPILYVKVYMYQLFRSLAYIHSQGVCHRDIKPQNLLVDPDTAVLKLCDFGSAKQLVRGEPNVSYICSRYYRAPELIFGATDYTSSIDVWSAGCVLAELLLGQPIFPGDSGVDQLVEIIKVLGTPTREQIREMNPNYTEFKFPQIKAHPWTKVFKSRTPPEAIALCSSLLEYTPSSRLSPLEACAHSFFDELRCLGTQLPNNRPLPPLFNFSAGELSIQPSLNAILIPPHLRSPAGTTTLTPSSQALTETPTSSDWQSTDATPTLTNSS

[9] = target: Glycogen synthase kinase-3 alpha (Homo sapiens) (UniProt P49840); conditions: at 1 µM
[10] = target: Glycogen synthase kinase-3 beta (Homo sapiens) (UniProt P49841); conditions: at 0.1 µM
Chain of Glycogen synthase kinase-3 beta (Homo sapiens) (P49841 whole entry, looked up): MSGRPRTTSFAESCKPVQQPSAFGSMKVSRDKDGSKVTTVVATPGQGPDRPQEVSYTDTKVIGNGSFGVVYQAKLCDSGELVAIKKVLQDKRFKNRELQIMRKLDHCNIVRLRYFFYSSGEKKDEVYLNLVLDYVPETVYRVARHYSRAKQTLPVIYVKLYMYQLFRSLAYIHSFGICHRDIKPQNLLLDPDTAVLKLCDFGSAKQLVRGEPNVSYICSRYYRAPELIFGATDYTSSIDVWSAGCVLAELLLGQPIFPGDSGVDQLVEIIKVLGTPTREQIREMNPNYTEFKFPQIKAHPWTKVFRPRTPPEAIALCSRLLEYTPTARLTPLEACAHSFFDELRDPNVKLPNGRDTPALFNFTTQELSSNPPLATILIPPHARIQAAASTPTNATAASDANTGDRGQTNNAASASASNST

[11] = target: Glycogen synthase kinase-3 beta (Homo sapiens) (UniProt P49841); conditions: at 1 µM
[12] = target: Homeodomain-interacting protein kinase 1 (Homo sapiens) (UniProt Q86Z02); conditions: at 0.1 µM
Chain of Homeodomain-interacting protein kinase 1 (Homo sapiens) (Q86Z02 whole entry, looked up): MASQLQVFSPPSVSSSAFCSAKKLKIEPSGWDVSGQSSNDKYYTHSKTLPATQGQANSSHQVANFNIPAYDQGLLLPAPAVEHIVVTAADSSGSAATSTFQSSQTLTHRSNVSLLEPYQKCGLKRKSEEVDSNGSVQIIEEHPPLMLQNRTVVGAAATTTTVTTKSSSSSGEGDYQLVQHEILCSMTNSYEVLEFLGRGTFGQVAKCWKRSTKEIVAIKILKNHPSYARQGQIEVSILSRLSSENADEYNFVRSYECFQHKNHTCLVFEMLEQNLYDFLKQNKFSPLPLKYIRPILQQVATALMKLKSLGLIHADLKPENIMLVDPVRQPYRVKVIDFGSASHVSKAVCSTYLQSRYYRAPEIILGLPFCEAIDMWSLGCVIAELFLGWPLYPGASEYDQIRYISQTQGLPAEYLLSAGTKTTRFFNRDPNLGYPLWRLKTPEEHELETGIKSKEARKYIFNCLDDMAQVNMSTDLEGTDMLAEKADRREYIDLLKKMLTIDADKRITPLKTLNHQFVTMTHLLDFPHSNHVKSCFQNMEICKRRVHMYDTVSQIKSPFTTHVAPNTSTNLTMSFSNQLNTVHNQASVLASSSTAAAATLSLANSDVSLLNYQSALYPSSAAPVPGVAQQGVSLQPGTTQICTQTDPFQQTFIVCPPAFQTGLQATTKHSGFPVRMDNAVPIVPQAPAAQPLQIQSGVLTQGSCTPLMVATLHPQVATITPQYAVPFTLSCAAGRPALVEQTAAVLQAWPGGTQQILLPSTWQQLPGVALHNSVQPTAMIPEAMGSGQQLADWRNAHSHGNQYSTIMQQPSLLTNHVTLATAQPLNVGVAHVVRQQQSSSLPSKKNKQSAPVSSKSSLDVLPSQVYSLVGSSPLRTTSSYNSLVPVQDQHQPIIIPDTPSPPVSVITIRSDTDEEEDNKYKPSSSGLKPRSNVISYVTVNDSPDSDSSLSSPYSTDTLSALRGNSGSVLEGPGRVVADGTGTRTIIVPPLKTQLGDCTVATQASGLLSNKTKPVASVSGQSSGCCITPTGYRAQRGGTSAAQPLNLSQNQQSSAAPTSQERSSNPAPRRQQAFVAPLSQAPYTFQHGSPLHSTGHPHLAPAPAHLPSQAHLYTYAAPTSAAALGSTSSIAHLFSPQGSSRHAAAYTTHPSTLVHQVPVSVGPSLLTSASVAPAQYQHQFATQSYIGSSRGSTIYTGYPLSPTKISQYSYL

[13] = target: Homeodomain-interacting protein kinase 1 (Homo sapiens) (UniProt Q86Z02); conditions: at 1 µM
[14] = target: T2, Homeodomain-interacting protein kinase 4 (Homo sapiens) (UniProt Q8NE63); conditions: at 0.1 µM
T2 sequence (whole entry): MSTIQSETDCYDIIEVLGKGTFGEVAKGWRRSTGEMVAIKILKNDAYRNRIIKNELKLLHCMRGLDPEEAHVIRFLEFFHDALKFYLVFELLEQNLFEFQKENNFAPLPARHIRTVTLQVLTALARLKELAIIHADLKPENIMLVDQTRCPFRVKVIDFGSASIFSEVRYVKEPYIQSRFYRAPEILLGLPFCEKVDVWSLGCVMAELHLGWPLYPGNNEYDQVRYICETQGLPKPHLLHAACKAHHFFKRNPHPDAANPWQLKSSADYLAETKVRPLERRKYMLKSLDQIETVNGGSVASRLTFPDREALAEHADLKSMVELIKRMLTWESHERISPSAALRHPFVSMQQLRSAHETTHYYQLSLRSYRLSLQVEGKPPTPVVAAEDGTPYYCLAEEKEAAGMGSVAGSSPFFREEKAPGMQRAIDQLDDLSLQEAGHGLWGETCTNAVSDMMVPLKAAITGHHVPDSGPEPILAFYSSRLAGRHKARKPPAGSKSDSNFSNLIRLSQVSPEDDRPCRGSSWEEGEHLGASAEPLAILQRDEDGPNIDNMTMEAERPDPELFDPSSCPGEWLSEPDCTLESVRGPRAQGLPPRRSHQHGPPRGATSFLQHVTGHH

[15] = target: T2, Homeodomain-interacting protein kinase 4 (Homo sapiens); conditions: at 1 µM
[16] = target: Mitogen-activated protein kinase 9 (Homo sapiens) (UniProt P45984); conditions: at 0.1 µM
Chain of Mitogen-activated protein kinase 9 (Homo sapiens) (P45984 whole entry, looked up): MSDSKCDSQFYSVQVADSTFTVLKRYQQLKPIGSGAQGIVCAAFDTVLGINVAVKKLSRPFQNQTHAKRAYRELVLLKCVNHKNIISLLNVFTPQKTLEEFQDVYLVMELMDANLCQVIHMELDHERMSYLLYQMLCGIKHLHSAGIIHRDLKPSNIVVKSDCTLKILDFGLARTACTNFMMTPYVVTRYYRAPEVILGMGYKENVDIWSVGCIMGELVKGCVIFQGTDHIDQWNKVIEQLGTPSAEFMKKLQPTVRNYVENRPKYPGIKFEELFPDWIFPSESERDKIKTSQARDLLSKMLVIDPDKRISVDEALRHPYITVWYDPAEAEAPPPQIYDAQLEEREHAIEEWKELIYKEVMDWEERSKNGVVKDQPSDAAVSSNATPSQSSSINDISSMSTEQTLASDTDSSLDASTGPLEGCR

[17] = target: Mitogen-activated protein kinase 9 (Homo sapiens) (UniProt P45984); conditions: at 1 µM
[18] = target: Mitogen-activated protein kinase 1 (Homo sapiens) (UniProt P28482); conditions: at 0.1 µM
Chain of Mitogen-activated protein kinase 1 (Homo sapiens) (P28482 whole entry): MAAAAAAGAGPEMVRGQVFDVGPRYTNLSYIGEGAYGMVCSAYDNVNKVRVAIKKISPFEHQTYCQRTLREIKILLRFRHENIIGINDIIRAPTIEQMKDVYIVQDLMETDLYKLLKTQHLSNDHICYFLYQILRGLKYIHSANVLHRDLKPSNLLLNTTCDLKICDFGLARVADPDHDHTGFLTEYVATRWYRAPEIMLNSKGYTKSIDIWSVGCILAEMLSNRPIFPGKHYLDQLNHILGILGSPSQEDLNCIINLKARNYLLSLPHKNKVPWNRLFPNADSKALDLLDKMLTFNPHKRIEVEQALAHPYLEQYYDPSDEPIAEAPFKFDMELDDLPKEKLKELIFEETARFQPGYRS

[19] = target: Mitogen-activated protein kinase 1 (Homo sapiens) (UniProt P28482); conditions: at 1 µM
[20] = target: Mitogen-activated protein kinase 3 (Homo sapiens) (UniProt P27361); conditions: at 0.1 µM;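 further: each value is a mean inhibition figure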
Chain of Mitogen-activated protein kinase 3 (Homo sapiens) (P27361 whole entry): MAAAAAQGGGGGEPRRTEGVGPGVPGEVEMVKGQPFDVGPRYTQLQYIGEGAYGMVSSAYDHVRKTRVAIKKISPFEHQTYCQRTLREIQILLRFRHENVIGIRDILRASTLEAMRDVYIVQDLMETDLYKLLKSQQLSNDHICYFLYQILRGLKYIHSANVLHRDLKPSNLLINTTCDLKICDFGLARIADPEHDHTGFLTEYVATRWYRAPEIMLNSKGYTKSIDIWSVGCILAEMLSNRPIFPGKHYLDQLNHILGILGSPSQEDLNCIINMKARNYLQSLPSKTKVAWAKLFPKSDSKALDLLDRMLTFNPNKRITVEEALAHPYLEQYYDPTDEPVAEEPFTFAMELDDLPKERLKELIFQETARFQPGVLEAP

Chain of Dual specificity protein kinase CLK3 (Homo sapiens) (P49761 whole entry, looked up): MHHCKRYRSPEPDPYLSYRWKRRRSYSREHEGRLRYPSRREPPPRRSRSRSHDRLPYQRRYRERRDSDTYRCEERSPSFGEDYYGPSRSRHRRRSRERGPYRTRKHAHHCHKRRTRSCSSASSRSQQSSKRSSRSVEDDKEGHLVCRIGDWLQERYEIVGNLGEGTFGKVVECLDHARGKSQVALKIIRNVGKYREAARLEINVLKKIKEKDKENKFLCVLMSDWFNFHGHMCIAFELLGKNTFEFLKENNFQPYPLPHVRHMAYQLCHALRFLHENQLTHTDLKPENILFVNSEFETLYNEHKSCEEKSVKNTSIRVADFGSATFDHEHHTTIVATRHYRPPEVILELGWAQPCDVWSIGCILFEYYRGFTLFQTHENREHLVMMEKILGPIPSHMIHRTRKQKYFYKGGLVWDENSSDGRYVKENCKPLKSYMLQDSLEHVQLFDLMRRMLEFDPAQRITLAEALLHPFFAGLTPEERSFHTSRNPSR

Row | Structure (SMILES) | inhibition [1] [%] | inhibition [2] [%] | inhibition [3] [%] | inhibition [4] [%] | inhibition [5] [%] | inhibition [6] [%] | inhibition [7] [%] | inhibition [8] [%] | inhibition [9] [%] | inhibition [10] [%] | inhibition [11] [%] | inhibition [12] [%] | inhibition [13] [%] | inhibition [14] [%] | inhibition [15] [%] | inhibition [16] [%] | inhibition [17] [%] | inhibition [18] [%] | inhibition [19] [%] | inhibition [20] [%]
1 | COC(=O)c1ccc2c(c1)C(=Cc1cc(Br)c(O)c(Br)c1)C(=O)N2 | 7.3 | 14.2 | 61.9 | 9.22 | 53.5 | 5.68 | 18.8 | 9.38 | 42.9 | 9.77 | 44.2 | 10.2 | 60.8 | 4.27 | 35 | 4.88 | 11 | 3.12 | 6.19 | 4.78
2 | ON=C1CCc2cc(-c3nc(C4CCNCC4)[nH]c3-c3ccncc3)ccc21 | 0.22 | -0.17 | 1.12 | 0.17 | -0.11 | -0.01 | 1.2 | 1.4 | 5.93 | 0.85 | 4.56 | -5.24 | 0.65 | -1.3 | 2.78 | 2.05 | 3.06 | -1.76 | 1.85 | 1.87
3 | CN(c1ccc(NC(=O)Nc2ccc(OC(F)(F)F)cc2)cc1)c1ccnc(Nc2cccc(S(N)(=O)=O)c2)n1 | 1.99 | 1.32 | 1.5 | -2.14 | -0.44 | 2.23 | 3.14 | 2.09 | 9.4 | 0.92 | 13.6 | 1.06 | 34 | 62.4 | 83.6 | 1.46 | 3.15 | 4.33 | 3.93 | 2.67
4 | COc1cccc(-n2ncc3c(N/N=C/c4ccc(S(C)(=O)=O)cc4)ncnc32)c1 | 13.5 | 23.1 | 64.3 | 9.87 | 47.3 | 14.5 | 24.9 | 72.7 | 80.6 | 70.4 | 79 | 21.4 | 64.3 | 18.3 | 60.6 | 1.92 | 4.9 | 1.63 | 1.93 | 2.27
5 | NS(=O)(=O)c1ccc(-c2cc3ccncc3cc2OCc2ccccc2)cc1 | 3.69 | 1.26 | 4.84 | 0.97 | 2.12 | 2.46 | 3.11 | 2.45 | 4.95 | 2.08 | 3.98 | 1.69 | 4.62 | 3.58 | 6.62 | 3.39 | 6.21 | 5.32 | 3.37 | 4.03
6 | CN(C)CCCn1c(-c2nonc2N)nc2cnccc21 | 1.96 | 3.5 | 8.9 | 0.77 | 4.52 | 2.75 | 3.79 | 2.45 | 15.1 | 2.77 | 12.3 | 1.03 | -0.49 | 0.39 | 0.4 | 5.36 | 4.57 | 2.21 | 4.9 | 2.32
7 | CC(C)c1ccc2c(c1)NC(=O)/C2=N/Nc1ccc(S(N)(=O)=O)cc1 | -0.08 | 0.62 | 2.99 | 3.56 | 4.99 | 0.96 | -0.44 | 4.22 | 16.5 | 4.19 | 16.8 | -1.88 | 4.72 | 0.27 | 1.57 | 0.14 | 0.34 | 2.02 | 0.4 | 1.56
8 | NS(=O)(=O)c1ccc(NC=C2C(=O)Nc3ccc4ncsc4c32)cc1 | 17.3 | 30.9 | 63.2 | 20.4 | 57.6 | 10.9 | 46.2 | 40.4 | 70.9 | 41.1 | 71.8 | 14.2 | 47.4 | 2.67 | 21.7 | 8.45 | 36.1 | 11 | 47.4 | 7.04
9 | OCc1ccc(-c2nc(-c3ccccn3)c(-c3ccc4c(c3)OCO4)[nH]2)cc1 | 2.95 | 1.82 | 4.86 | 0.33 | 0.97 | 2.62 | 3.63 | 2.15 | 4.5 | 2.21 | 3.44 | 0.23 | 4.92 | 1.72 | 0.79 | 2.15 | 5.14 | 5.49 | 3.7 | 3.56
10 | COC(=O)c1cncc(/C=C/c2c(C)cc(O)cc2C)c1 | 3.16 | 2.81 | 7.4 | 0.83 | 4.47 | 3.09 | 4 | 7.07 | 14.3 | 6.58 | 12.9 | 5.96 | 7.63 | 2.51 | 6.29 | -0.35 | 2.18 | 4.28 | 4.13 | 3.96
11 | CN1CCN(C(=O)c2ccc(NC(=O)Nc3ccc(N(C)c4ccnc(Nc5ccc(CS(C)(=O)=O)cc5)n4)cc3)cc2)CC1 | -0.46 | -0.03 | -2.1 | 0.37 | -2.01 | 2.14 | 4.06 | 2.9 | 4.98 | 1.98 | 4.51 | -3.22 | 5.55 | 0.53 | 9.14 | 0.8 | 12.4 | 1.77 | 11.2 | 2.64
12 | CN(C)C(=O)O[C@@H]1CN[C@@H](C#Cc2cc3ncnc(Nc4ccc(OCc5cccc(F)c5)c(Cl)c4)c3s2)C1 | 0.69 | 0.28 | 2.08 | 0.23 | 1.08 | -0.19 | -0.32 | 1.34 | 8.31 | 1.37 | 7.41 | -3.67 | -3.81 | -1.55 | 0.99 | 3.81 | 4.77 | -1.16 | 1.96 | 3.17
13 | NS(=O)(=O)c1cccc(-c2cc3ccncc3cc2OCc2ccccc2)c1 | 3.46 | 3.42 | 5.5 | 0.3 | 2.52 | 3.59 | 3.57 | 1.97 | 4.81 | 0.8 | 3.55 | 1.1 | 6.53 | 1.76 | 8.61 | 0.94 | 3.75 | 4.71 | 5.84 | 4.25
